Compounds with a hit are over-represented: about 3.5% of the library has one in this group of screens.
MITF inh – human MITF inhibition, primary screen; AlphaScreen MITF homodimerization, bead proximity signal; inhibition, % at 2.6 µM; 650,000 tested, 0.91% active; in the data active means inhibition above about 50%;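 further: 0% = vehicle wells with protein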
FBW7 act – human FBW7 E3 ligase activation, primary screen; Q969H0; AlphaScreen FBW7–phospho-cyclin E peptide binding, activator screen; normalized activity (activation), % at 26.1 µM; 650,000 tested, 0.13% active; AID 1259310; in the data active means normalized activity above about 1.9%;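 further: purified mutant Fbw7 with reduced substrate affinity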
Target sequence (Q969H0 whole entry, looked up): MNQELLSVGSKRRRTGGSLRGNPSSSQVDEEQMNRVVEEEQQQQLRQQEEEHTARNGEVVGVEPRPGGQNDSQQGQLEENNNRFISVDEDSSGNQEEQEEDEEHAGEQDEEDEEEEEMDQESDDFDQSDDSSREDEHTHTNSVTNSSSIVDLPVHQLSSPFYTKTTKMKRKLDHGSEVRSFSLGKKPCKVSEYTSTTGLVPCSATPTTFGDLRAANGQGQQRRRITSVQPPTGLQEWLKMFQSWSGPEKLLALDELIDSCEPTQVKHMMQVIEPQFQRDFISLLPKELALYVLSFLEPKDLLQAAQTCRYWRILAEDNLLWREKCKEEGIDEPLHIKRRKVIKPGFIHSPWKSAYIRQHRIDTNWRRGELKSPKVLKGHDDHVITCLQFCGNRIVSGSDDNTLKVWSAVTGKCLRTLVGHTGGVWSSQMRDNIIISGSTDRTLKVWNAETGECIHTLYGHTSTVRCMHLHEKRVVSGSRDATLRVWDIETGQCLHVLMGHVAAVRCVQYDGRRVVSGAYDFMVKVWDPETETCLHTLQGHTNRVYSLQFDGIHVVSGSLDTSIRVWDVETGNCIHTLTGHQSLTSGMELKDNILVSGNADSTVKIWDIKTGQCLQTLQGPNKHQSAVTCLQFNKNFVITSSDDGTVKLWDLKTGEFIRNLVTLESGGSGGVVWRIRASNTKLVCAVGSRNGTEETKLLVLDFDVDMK
TEAD-YAP block – TEAD-YAP interaction inhibition; HEK-TIYL cells, TEAD-Gal4/YAP UAS-luciferase luminescence; inhibition, % at 9.12 µM; 640,000 tested, 1.4% active; in the data active means inhibition above about 32%;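 further: 0% = median of test compound wells and 100% = reference inhibitor wells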
GPR151 ag – human GPR151 activation. PathHunter beta-arrestin GPR151 cells, luminescence. activation, % at 11.2 µM. 650,000 tested, 1% active. AID 1508602; in the data active means activation above about 4.9%;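 further: 0% = median of compound wells and 100% = cells with positive control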
GPR151 conf act – human GPR151 activation, confirmation screen; shares compounds with GPR151 ag; GPR151 PathHunter beta-arrestin cells, luminescence, 90 min; % of EA-reagent control over plate median; activation, % at 11.2 µM; 6,700 tested, under 10 active;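 active means mean percent activation across replicates above the confirmation screen cutoff of 4.91%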
GPR119 counter – counter-screen for GPR151 activators: effect on human GPR119. activation, % at 11.2 µM. GPR119 PathHunter beta-arrestin cells, luminescence, 90 min; 0 = compound-well median, 100 = enzyme-acceptor control. 6,700 tested, 0.3% active. AID 1508611. shares compounds with GPR151 ag;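 active means mean percent activation in the counterscreen above 29.09%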;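 further: counterscreen on off-target GPR119 to flag nonselective hits from the GPR151 activator screen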
Numbers without * were called inactive.

O=C(Nc1nc2c(s1)CN(Cc1ccccc1)CC2)c1cccc(N2C(=O)CCC2=O)c1 was read as MITF inh 8.2, FBW7 act 0.0, TEAD-YAP block 4.2 and GPR151 ag -0.5.
Screening CN(Cc1cscn1)C(=O)C1CC12CCN(Cc1cccc(-c3ccco3)c1)CC2 (stereo not given) returned MITF inh -1.9, FBW7 act 0.4, TEAD-YAP block 5.6 and GPR151 ag 0.2.
Screening COc1ccc2[nH]c(=O)c(-c3noc(-c4ccccc4F)n3)cc2c1 returned MITF inh 12.5, FBW7 act 0.6, TEAD-YAP block 8.0 and GPR151 ag -2.4.
`CCc1ccc(S(=O)(=O)NCCc2cn3cccc(C)c3n2)cc1` gave MITF inh -8.0, FBW7 act 0.0, TEAD-YAP block -0.9 and GPR151 ag 1.4.
COc1ccccc1OCC(=O)N/N=C/c1ccc([N+](=O)[O-])cc1 was read as MITF inh -23.7, FBW7 act 0.0, TEAD-YAP block 0.4 and GPR151 ag 1.8.
COc1ccc(OCc2nc3c4cc(OC)c(OC)cc4nc(=S)n3[nH]2)cc1 was read as MITF inh -1.2, FBW7 act 0.4, TEAD-YAP block 0.8 and GPR151 ag 0.9.
Screening Cc1ccc(CCC(=O)Nc2ccc([N+](=O)[O-])cc2Cl)o1 returned MITF inh 4.9, FBW7 act -0.3, TEAD-YAP block 3.5, GPR151 ag 5.2*, GPR151 conf act -0.5 and GPR119 counter -8.0.
`COc1ccc(I)cc1C1C(C#N)=C(N)OC(C)=C1C(C)=O` (stereo not given) gave MITF inh 7.9, FBW7 act 0.2, TEAD-YAP block 4.1 and GPR151 ag -0.8.
For Cc1ccc(NC(=O)COc2ccc(C(C)C)cc2)cc1 the results were MITF inh 8.9, FBW7 act -0.2, TEAD-YAP block 8.9, GPR151 ag 6.4*, GPR151 conf act -0.5 and GPR119 counter -6.8.
For CC(C)CN1CCN(Cc2ccc3cccc(F)c3n2)CC1CCO (stereo not given) the results were MITF inh 6.0, FBW7 act 0.1, TEAD-YAP block -4.5 and GPR151 ag -0.8.
`Cn1c2ccccc2c2nnc(SCC(=O)c3ccccc3)nc21` gave MITF inh -17.0, FBW7 act -0.3, TEAD-YAP block 1.0, GPR151 ag 5.5*, GPR151 conf act -0.2 and GPR119 counter -2.6.
For Cc1cc(Br)ccc1NC(=O)c1ccc(C#N)cc1F the results were MITF inh -14.5, FBW7 act -0.2, TEAD-YAP block -6.3, GPR151 ag 13.3*, GPR151 conf act -0.6 and GPR119 counter 5.5.
`O=C(CCCC(=O)OCC(=O)c1ccc(Cl)c([N+](=O)[O-])c1)Nc1ccccc1Cl` gave MITF inh -0.9, FBW7 act 0.1, TEAD-YAP block 2.6, GPR151 ag 5.1*, GPR151 conf act 0.4 and GPR119 counter 5.6.
`Cc1ccc(S(=O)(=O)Nc2cc3c4c(oc3cc2C)CCCC4=O)cc1` gave MITF inh 8.3, FBW7 act 0.0, TEAD-YAP block 9.7 and GPR151 ag 0.5.
`COc1cccc(CNC(=O)c2nc3ccc(-c4ncnc5[nH]ccc45)cc3c(=O)[nH]2)c1` gave MITF inh -2.8, FBW7 act -0.1, TEAD-YAP block -8.7 and GPR151 ag 1.0.
For N#CC1(C#N)C(C(N)=O)C1c1ccccc1Cl (stereo not given) the results were MITF inh -1.1, FBW7 act -0.1, TEAD-YAP block 7.2 and GPR151 ag 0.3.
CC#CC(=O)N1CCCC(N2CCN(c3ccccc3OC)CC2)C1 (stereo not given) was read as MITF inh -0.5, FBW7 act -0.1, TEAD-YAP block -11.3 and GPR151 ag -0.3.
`CCOC(=O)c1c(C)oc2ccc(N(C(=O)c3ccc(C)cc3)S(=O)(=O)c3ccc(C)cc3)cc12` gave MITF inh 4.8, FBW7 act -0.2, TEAD-YAP block -6.6, GPR151 ag 5.0*, GPR151 conf act 0.5 and GPR119 counter -2.8.
Screening COCC(=O)Nc1nc2ccc(OC)cc2s1 returned MITF inh 3.9, FBW7 act 0.0, TEAD-YAP block -53.3, GPR151 ag 8.6*, GPR151 conf act -1.6 and GPR119 counter -10.8.
`Cc1cccc(/C=N/NC(=O)c2cccc(NC(=O)c3ccc(Cl)cc3)c2)n1` gave MITF inh 6.2, FBW7 act -0.1, TEAD-YAP block -0.8 and GPR151 ag 1.2.
Screening Cn1c(-c2cccc([N+](=O)[O-])c2)cnc1NCc1cccc([N+](=O)[O-])c1 returned MITF inh 37.6, FBW7 act -0.3, TEAD-YAP block 7.5 and GPR151 ag -1.0.
`Cc1cccc(NC(=O)NCc2noc3ccccc23)n1` gave MITF inh -7.0, FBW7 act 0.0, TEAD-YAP block 0.9, GPR151 ag 5.6*, GPR151 conf act 0.2 and GPR119 counter -2.5.
For Cn1c(CN2CCOCC2)nnc1SCC(N)=O the results were MITF inh 3.6, FBW7 act -0.2, TEAD-YAP block 2.4 and GPR151 ag 0.6.
COc1ccc(C(=O)NNC(=O)CSc2ncn[nH]2)cc1 was read as MITF inh 15.2, FBW7 act -0.1, TEAD-YAP block 2.1, GPR151 ag 11.4*, GPR151 conf act 0.0 and GPR119 counter -2.1.
For O=C(CSc1cn(CC(=O)N2CCOCC2)c2ccccc12)Nc1ccc(F)cc1 the results were MITF inh -5.1, FBW7 act 0.1, TEAD-YAP block -15.6 and GPR151 ag 1.2.
Screening O=C(Cn1cncn1)N1CCC(Oc2cccc(CN3CCSCC3)c2)CC1 returned MITF inh 3.2, FBW7 act 0.0, TEAD-YAP block -6.7 and GPR151 ag -0.1.
`CC(O)(C#CC(O)(c1ccc(F)cc1)c1ccc(F)cc1)C1CC1` (stereo not given) gave MITF inh 12.5, FBW7 act 0.5, TEAD-YAP block -12.0 and GPR151 ag 0.6.
Screening CCn1nnnc1SCC(=O)N1CCN(C(=O)c2ccco2)CC1 returned MITF inh 2.0, FBW7 act -0.1, TEAD-YAP block -9.4, GPR151 ag 5.0*, GPR151 conf act -0.8 and GPR119 counter -8.9.
For CCn1c(=O)c2c(nc3n(C)c(C)cn23)n(C)c1=O the results were MITF inh 5.8, FBW7 act -0.1, TEAD-YAP block 22.3, GPR151 ag 8.0*, GPR151 conf act 0.8 and GPR119 counter 2.5.
For O=C(CN(C(=O)CCC(=O)Nc1nccs1)c1cccc(F)c1)NCC1CCCO1 (stereo not given) the results were MITF inh 11.2, FBW7 act 1.0, TEAD-YAP block -5.0, GPR151 ag 9.2*, GPR151 conf act 0.5 and GPR119 counter -0.1.

Source: PubChem BioAssay
